# According to the supplement of paper PMC8728848:
# The entries come from a sample that favours the strongest signals as a whole.
# Experiments:
# Experiment in all cases: glycan array binding signal (z-score within array); higher = stronger binding
# Settings in all cases: glycan notation: IUPAC condensed, linker removed
# [1] = molecular target: Fuc(a1-2)Gal(b1-3)GlcNAc(b1-3)Gal(b1-4)Glc
# Summary of the method: (§1)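 Glycan array data were curated from 3228 arrays in the Consortium for Functional Glycomics database and kept only where the protein sequence was available. Glycan names were converted to IUPAC-condensed notation, and columns mapping to the same glycan were averaged. The binding signal is a within-array Z-score, averaged across arrays of the same protein sequence at different concentrations or buffers and across linkers. Negative Z-scores can be read as non-binding.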
# [2] = molecular target: Fuc(a1-2)Gal(b1-3)GlcNAc(b1-3)[Gal(b1-4)GlcNAc(b1-6)]Gal(b1-4)Glc
# Summary of the method: as §1
# [3] = molecular target: Fuc(a1-2)Gal(b1-3)[Fuc(a1-4)]GlcNAc(b1-2)Man(a1-3)[Fuc(a1-2)Gal(b1-3)[Fuc(a1-4)]GlcNAc(b1-2)Man(a1-6)]Man(b1-4)GlcNAc(b1-4)GlcNAc
# Summary of the method: as §1
# Fuc(a1-2)Gal(b1-4)Glc6S = molecular target: Fuc(a1-2)Gal(b1-4)Glc6S
# Summary of the method: as §1
# [4] = molecular target: Fuc(a1-2)Gal(b1-4)[Fuc(a1-3)]GlcNAc(b1-2)Man(a1-3)[Fuc(a1-2)Gal(b1-4)[Fuc(a1-3)]GlcNAc(b1-2)Man(a1-6)]Man(b1-4)GlcNAc(b1-4)GlcNAc
# Summary of the method: as §1
# [5] = molecular target: Fuc(a1-2)Gal(b1-4)[Fuc(a1-3)]GlcNAc(b1-2)[Fuc(a1-2)Gal(b1-4)[Fuc(a1-3)]GlcNAc(b1-4)]Man(a1-3)[Fuc(a1-2)Gal(b1-4)[Fuc(a1-3)]GlcNAc(b1-2)Man(a1-6)]Man(b1-4)GlcNAc(b1-4)GlcNAc
# Summary of the method: as §1
# [6] = molecular target: Fuc(a1-2)[Gal(a1-3)]Gal(b1-3)GlcNAc(b1-2)Man(a1-3)[Fuc(a1-2)[Gal(a1-3)]Gal(b1-3)GlcNAc(b1-2)Man(a1-6)]Man(b1-4)GlcNAc(b1-4)[Fuc(a1-6)]GlcNAc
# Summary of the method: as §1
# [7] = molecular target: Fuc(a1-2)[GalNAc(a1-3)]Gal
# Summary of the method: as §1
# [8] = molecular target: Gal(a1-3)Gal(b1-4)GlcNAc(b1-3)GalNAc
# Summary of the method: as §1
# [9] = molecular target: Gal(b1-3)GalNAc(b1-3)Gal(a1-4)Gal(b1-4)Glc
# Summary of the method: as §1
# [10] = molecular target: Gal(b1-3)GalNAc(b1-4)[Neu5Ac(a2-3)]Gal(b1-4)Glc
# Summary of the method: as §1
# [11] = molecular target: Gal(b1-3)GlcNAc(b1-3)Gal(b1-4)GlcNAc(b1-6)[Gal(b1-3)GlcNAc(b1-3)]Gal(b1-4)Glc
# Summary of the method: as §1
# [12] = molecular target: Gal(b1-3)GlcNAc(b1-6)Gal(b1-4)GlcNAc
# Summary of the method: as §1
# [13] = molecular target: Gal(b1-3)[Neu5Ac(b2-6)]GalNAc
# Summary of the method: as §1
# Gal(b1-4)GlcNAc = molecular target: Gal(b1-4)GlcNAc
# Summary of the method: as §1
# Gal3S(b1-4)Glc6S = molecular target: Gal3S(b1-4)Glc6S
# Summary of the method: as §1
# Gal6S(b1-3)GlcNAc6S = molecular target: Gal6S(b1-3)GlcNAc6S
# Summary of the method: as §1
# GlcA(b1-3)GlcNAc = molecular target: GlcA(b1-3)GlcNAc
# Summary of the method: as §1
# [14] = molecular target: GlcNAc(a1-4)Gal(b1-4)GlcNAc(b1-3)Gal(b1-4)GlcNAc
# Summary of the method: as §1
# [15] = molecular target: GlcNAc(b1-2)Gal(b1-3)GalNAc
# Summary of the method: as §1
# [16] = molecular target: GlcNAc(b1-3)Gal(b1-3)GalNAc
# Summary of the method: as §1
# [17] = molecular target: GlcNAc(b1-3)Gal(b1-4)GlcNAc
# Summary of the method: as §1
# [18] = molecular target: Man(a1-2)Man(a1-6)[Man(a1-3)]Man(a1-6)[Man(a1-2)Man(a1-2)Man(a1-3)]Man(b1-4)GlcNAc(b1-4)GlcNAc
# Summary of the method: as §1
# Neu5Ac(a2-3)Gal = molecular target: Neu5Ac(a2-3)Gal
# Summary of the method: as §1
# [19] = molecular target: Neu5Ac(a2-3)Gal(b1-3)GalNAc(b1-4)[Neu5Ac(a2-3)]Gal(b1-4)Glc
# Summary of the method: as §1
# [20] = molecular target: Neu5Ac(a2-3)Gal(b1-3)[Fuc(a1-4)]GlcNAc(b1-3)Gal(b1-3)[Fuc(a1-4)]GlcNAc
# Summary of the method: as §1
# [21] = molecular target: Neu5Ac(a2-3)Gal(b1-4)GlcNAc(b1-3)Gal
# Summary of the method: as §1
# [22] = molecular target: Neu5Ac(a2-3)Gal(b1-4)GlcNAc(b1-6)[Gal(b1-3)]GalNAc
# Summary of the method: as §1
# [23] = molecular target: Neu5Ac(a2-3)Gal(b1-4)[Fuc(a1-3)]GlcNAc(b1-3)Gal(b1-4)GlcNAc
# Summary of the method: as §1
# [24] = molecular target: Neu5Ac(a2-6)Gal(b1-4)GlcNAc(b1-2)Man(a1-3)[Neu5Ac(a2-6)Gal(b1-4)GlcNAc(b1-2)Man(a1-6)]Man(b1-4)GlcNAc(b1-4)GlcNAc
# Summary of the method: as §1
# [25] = molecular target: Neu5Ac(a2-8)Neu5Ac(a2-3)Gal(b1-3)GalNAc(b1-4)[Neu5Ac(a2-8)Neu5Ac(a2-3)]Gal(b1-4)Glc
# Summary of the method: as §1
# Neu5Ac(b2-6)GalNAc = molecular target: Neu5Ac(b2-6)GalNAc
# Summary of the method: as §1
# [26] = molecular target: Neu5Gc(a2-3)Gal(b1-3)GlcNAc
# Summary of the method: as §1
# [27] = molecular target: Neu5Gc(a2-3)Gal(b1-4)GlcNAc
# Summary of the method: as §1
# [28] = molecular target: Neu5Gc(b2-6)Gal(b1-4)GlcNAc
# Summary of the method: as §1
binder,measurement,setting,value
"MFG-E8 (Homo sapiens), Q08431 (protein) MPRPRLLAALCGALLCAPSLLVALDICSKNPCHNGGLCEEISQEVRGDVFPSYTCTCLKGYAGNHCETKCVEPLGLENGNIANSQIAASSVRVTFLGLQHWVPELARLNRAGMVNAWTPSSNDDNPWIQVNLLRRMWVTGVVTQGASRLASHEYLKAFKVAYSLNGHEFDFIHDVNKKHKEFVGNWNKNAVHVNLFETPVEAQYVRLYPTSCHTACTLRFELLGCELNGCANPLGLKNNSIPDKQITASSSYKTWGLHLFSWNPSYARLDKQGNFNAWVAGSYGNDQWLQVDLGSSKEVTGIITQGARNFGSVQFVASYKVAYSNDSANWTEYQDPRTGSSKIFPGNWDNHSHKKNLFETPILARYVRILPVAWHNRIALRLELLGC",glycan array binding signal (z-score),[1],-0.126
same,glycan array binding signal (z-score),[2],-0.539
same,glycan array binding signal (z-score),[3],2.2
same,glycan array binding signal (z-score),Fuc(a1-2)Gal(b1-4)Glc6S,-0.507
same,glycan array binding signal (z-score),[4],2.88
same,glycan array binding signal (z-score),[5],2.94
same,glycan array binding signal (z-score),[6],-0.115
same,glycan array binding signal (z-score),[7],-0.746
same,glycan array binding signal (z-score),[8],-0.233
same,glycan array binding signal (z-score),[9],-0.572
same,glycan array binding signal (z-score),[10],-0.7
same,glycan array binding signal (z-score),[11],2.38
same,glycan array binding signal (z-score),[12],-0.672
same,glycan array binding signal (z-score),[13],0.07
same,glycan array binding signal (z-score),Gal(b1-4)GlcNAc,-0.753
same,glycan array binding signal (z-score),Gal3S(b1-4)Glc6S,6.38
same,glycan array binding signal (z-score),Gal6S(b1-3)GlcNAc6S,3.63
same,glycan array binding signal (z-score),GlcA(b1-3)GlcNAc,0.43
same,glycan array binding signal (z-score),[14],3.21
same,glycan array binding signal (z-score),[15],-0.68
same,glycan array binding signal (z-score),[16],0.268
same,glycan array binding signal (z-score),[17],-0.62
same,glycan array binding signal (z-score),[18],2.16
same,glycan array binding signal (z-score),Neu5Ac(a2-3)Gal,-0.156
same,glycan array binding signal (z-score),[19],1.61
same,glycan array binding signal (z-score),[20],1.24
same,glycan array binding signal (z-score),[21],0.052
same,glycan array binding signal (z-score),[22],-0.167
same,glycan array binding signal (z-score),[23],-0.126
same,glycan array binding signal (z-score),[24],1.09
same,glycan array binding signal (z-score),[25],-0.776
same,glycan array binding signal (z-score),Neu5Ac(b2-6)GalNAc,1.84
same,glycan array binding signal (z-score),[26],-0.636
same,glycan array binding signal (z-score),[27],1
same,glycan array binding signal (z-score),[28],-0.408
